# Assay results reported in PubChem BioAssay.
# Active and inactive are the calls of the source.
# Test system: XIP peptide (Xip251-270) binding
# Test: XIP fragment 251-270 binding compounds – biochemical, small-molecule microarray, fluorescence 635/667 nm, 0.1 µg/mL protein, primary screen (AID 1182)
# Settings: fluorescent protein binding, 635 nm, higher = more signal, called active from +8 up or from −8 down
row,Structure (SMILES),composite z-score
1,CN1C(=O)C2C=CC(C(O)c3ccc(Br)cc3)N(N(c3ccccc3)c3ccccc3)C2C1=O (stereo not drawn),0.654 (inactive)
2,CC1CC/C=C\[C@H]2OC34C=CCN(C(C)C)C(=O)[C@H]3N(CCCO)C(=O)[C@@H]4C2C(=O)O1 (stereo partly drawn),0.94 (inactive)
3,CCCC[C@H]1OB(O)C[C@H]2C1=C(C)C[C@H]1C(=O)N(C)C(=O)[C@H]12,0.756 (inactive)
4,O=C(CS)NCCCCCNC(=O)[C@H]1C[C@H]2C(=O)N3CCC[C@H]3C(=O)N2[C@H]1c1cccc(OCCO)c1,0.81 (inactive)
5,COCCOC(=O)N1C(=O)[C@@]2(c3cc(C#Cc4ccc(OC)cc4)ccc31)[C@H](C(=O)N1CCN(c3ncccn3)CC1)[C@H]1C(=O)O[C@H](c3ccccc3)[C@H](c3ccccc3)N1[C@@H]2c1ccc(OCCO)cc1,0.115 (inactive)
6,C=CCNC(=O)[C@H]1[C@@H]2C(=O)O[C@@H](c3ccccc3)[C@@H](c3ccccc3)N2[C@@H](c2ccc(O)cc2)[C@]12C(=O)N(C(=O)OCCOC)c1ccc(C#CC3=CCCCC3)cc12,0.514 (inactive)
7,COCCCNC(=O)[C@@]1(C)c2ccccc2C(=O)N(Cc2ccc(OC(F)(F)F)cc2)[C@H]1c1ccc(CO)cc1,0.111 (inactive)

# Test system: XIP peptide (Xip251-270)
# Test: compounds binding XIP fragment 251-270 – biochemical, small-molecule microarray, fluorescence 635/667 nm, 0.5 µg/mL protein, primary screen (AID 1183)
# Settings: fluorescence 635 nm, higher = more signal
row,Structure (SMILES),composite z-score
1,CC(C)OC(=O)C=C1C[C@@H](c2ccc(C#N)cc2)O[C@@H](c2ccc(C#N)cc2)O1,0.865
2,COC(=O)C1(C)C=C2C(=C(c3ccccc3)C(=O)C2C)CN1 (stereo not drawn),0.923
3,C=C(COC)/C(=C/C[C@H](OC(=O)c1ccncc1)c1ccc(CO)o1)c1cc(C(=O)OC)ccc1OC,0.483
4,CC(C)=C1C(=O)C(c2ccccc2)=C2CN3C(=O)N(CCc4ccccc4)C(=O)[C@]3(Cc3ccc(F)cc3)[C@H]21,-0.27
5,O=C1NC(=O)C2C1C=CC(C(O)Cc1ccccc1)N2Nc1ccccn1 (stereo not drawn),0.804
6,CC(C)(C)N1CC=CC23O[C@@H]4C=CCCOC(=O)C4[C@H]2C(=O)N(CCCCCO)[C@@H]3C1=O (stereo partly drawn),0.12
7,CN(C)c1ccc(C(O)C2C=CC3C(=O)N(c4ccccc4)C(=O)C3N2Nc2ccccc2F)cc1 (stereo not drawn),0.265
8,CC(C)(C)OC(=O)CC[C@]1(C(=O)NCc2ccccc2)N=C(c2ccc(OCCCO)cc2)O[C@H]1c1ccccc1,0.846
9,COC(=O)[C@]1(CO)N=C(c2ccc(OCCCO)cc2)O[C@@H]1c1ccccc1N=[N+]=[N-],0.812
10,COC(=O)[C@@]1(Cc2ccc(F)cc2)[C@H]2c3cc(C(=O)N(C)C)n(Cc4ccc(OC)c(OC)c4)c3C[C@H]2CN1C(=O)c1ccccc1,0.835
11,CCOc1ccc(N2C(=O)/C(=C/C=C/c3ccccc3OC)S(=O)(=O)C2c2cccc([N+](=O)[O-])c2)cc1 (stereo not drawn),-0.299
12,CN(C)CCCNC(=O)[C@@H]1c2ccccc2C(=O)N(Cc2cc(F)cc(C(F)(F)F)c2)[C@H]1c1ccc(CO)cc1,-0.0306
13,CC(C)(C)OC(=O)CC[C@]1(C(N)=O)COC(c2ccc(OCCCO)cc2)=N1,0.223
14,CCCCCN1CC=CC23O[C@@H]4C=CCOC(=O)[C@@H]4[C@H]2C(=O)N(C(CO)C(C)C)[C@@H]3C1=O (stereo partly drawn),0.907
15,C=C(/C(=C/C[C@@H](OC(=O)c1ccncc1)c1ccc(OCCO)cc1)c1cnc2ccccc2c1)C(C)C,0.565
16,O=C1O[C@@H](c2ccccc2)[C@@H](c2ccccc2)N2[C@@H](c3ccc(OCCO)cc3)[C@]3(C(=O)Nc4ccc(C#CCCO)cc43)[C@@H](C(=O)N3CCCCCCC3)[C@H]12,0.883
17,Cc1ccc(C2CC=C(C(=O)O)CN2S(=O)(=O)c2ccc(C)cc2)cc1 (stereo not drawn),0.912
18,Cc1ccc(S[C@]2(C(=O)O)CC(=O)N(Cc3ccccc3)[C@@H]2c2ccc(CO)cc2I)cc1,0.564

row,Structure (SMILES),composite z-score
1,CCOC(=O)C[C@H]1[C@H](OC(=O)c2ccc(C(=O)c3ccccc3)cc2)[C@@H](NC(=O)c2ccc(-c3ccccc3)cc2)c2cc(OCCCO)ccc2N1C(=O)c1ccc2ccccc2n1,0.388
2,C=CCN1C(=O)[C@]2(O[C@H](CCn3cc(CCO)nn3)[C@@H]([Si](C)(C)c3ccc(OC)cc3)[C@@H]2C)c2cc(N3CCOC3=O)ccc21,0.57
3,CN(C)C(=O)[C@@]1(Cc2ccccc2)N=C(c2ccc(OCCCO)cc2)O[C@H]1c1ccccc1CN=[N+]=[N-],0.746
4,COc1ccc([Si](C)(C)[C@H]2[C@H](CC(=O)N3CCC[C@H]3CO)O[C@@]3(C(=O)N(Cc4cccc(N5C(=O)COc6ccccc65)c4)c4ccccc43)[C@@H]2C)cc1,0.74
5,COCCCNC(=O)[C@@]1(CCS(=O)(=O)c2ccccc2)N=C(c2ccc(OCCCO)cc2)O[C@H]1c1ccccc1,0.875
6,COCCCNC(=O)[C@]1(Cc2ccccc2)N=C(c2ccc(OCCCO)cc2)O[C@@H]1c1ccccc1,0.825
7,COc1ccccc1CN1C(=O)c2ccccc2[C@@]2(Cc3ccccc3N(C(C)C)C2=O)[C@@H]1c1ccc(CO)cc1,0.854
8,CC(C)N1CC=CC23O[C@@H]4C=CCCOC(=O)C4[C@H]2C(=O)N(CCCCCCO)[C@@H]3C1=O (stereo partly drawn),0.645
9,CCCNC(=O)[C@@H]1c2ccccc2C(=O)N(c2ccc(C)cn2)[C@H]1c1ccc(CO)cc1,-0.314
10,CCCNC(=O)[C@@H]1c2ccccc2C(=O)N(Cc2ccccc2Cl)[C@H]1c1ccc(CO)cc1,0.799
11,O=C1C[C@]2(c3ccc([N+](=O)[O-])cc3)C(=O)N(CCN3CCOCC3)c3cc(CO)ccc3[C@H]2N1CC12CC3CC(CC(C3)C1)C2,-0.307
12,CN1C(=O)C2C=CC(C(O)c3ccc(Br)cc3)N(N(c3ccccc3)c3ccccc3)C2C1=O (stereo not drawn),0.266
13,CC1CC/C=C\[C@H]2OC34C=CCN(C(C)C)C(=O)[C@H]3N(CCCO)C(=O)[C@@H]4C2C(=O)O1 (stereo partly drawn),-0.835
14,CCCC[C@H]1OB(O)C[C@H]2C1=C(C)C[C@H]1C(=O)N(C)C(=O)[C@H]12,0.608
15,O=C(CS)NCCCCCNC(=O)[C@H]1C[C@H]2C(=O)N3CCC[C@H]3C(=O)N2[C@H]1c1cccc(OCCO)c1,0.887
16,COCCOC(=O)N1C(=O)[C@@]2(c3cc(C#Cc4ccc(OC)cc4)ccc31)[C@H](C(=O)N1CCN(c3ncccn3)CC1)[C@H]1C(=O)O[C@H](c3ccccc3)[C@H](c3ccccc3)N1[C@@H]2c1ccc(OCCO)cc1,0.43
17,C=CCNC(=O)[C@H]1[C@@H]2C(=O)O[C@@H](c3ccccc3)[C@@H](c3ccccc3)N2[C@@H](c2ccc(O)cc2)[C@]12C(=O)N(C(=O)OCCOC)c1ccc(C#CC3=CCCCC3)cc12,0.834
18,COCCCNC(=O)[C@@]1(C)c2ccccc2C(=O)N(Cc2ccc(OC(F)(F)F)cc2)[C@H]1c1ccc(CO)cc1,0.187
